Assay outcomes deposited in PubChem BioAssay by National Center for Advancing Translational Sciences (NCATS).
Hits are enriched below; roughly 7.5% of the tested compounds scored in any of these assays.
ELG1 DNA repair = inhibitors of ELG1-dependent DNA repair in HEK293T cells. hit rate 2.3% among 330,000. Potency, µM (series often up to 46.1 µM), without a hit: at the highest dose activity change, negative = inhibition, usual class: inhibitors. HEK293T ELG1-luciferase reporter, luminescence, 16 h; DNA damage induced by 5-fluorouridine; also: potency is read from the fitted curve at half-maximal effect; nearly all actives have a fitted effect of over 55% in size
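HEK293T cells expressing luciferase-tagged ELG1 (2,000/well) received 5-Fluorouridine plus compound or DMSO for 16 hr at 37 °C. Luciferase was read by ONE-Glo luminescence after 30 min at room temperature.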
RORgamma inh = inhibitors of mouse ROR gamma transcriptional activity; P51450; Drosophila S2 Gal4-RORgamma UAS-luciferase reporter, 20 h; Potency, µM (titrated, usually from 53.6 µM), inactives show at the top dose activity change, negative = inhibition, usual class: inhibitors; hit rate 5.4% among 310,000; AID 2551; also: potency is read from the fitted curve at half-maximal effect; nearly all actives have a fitted effect of over 60% in size
Target sequence (P51450 whole entry, looked up, the tested form may be a part): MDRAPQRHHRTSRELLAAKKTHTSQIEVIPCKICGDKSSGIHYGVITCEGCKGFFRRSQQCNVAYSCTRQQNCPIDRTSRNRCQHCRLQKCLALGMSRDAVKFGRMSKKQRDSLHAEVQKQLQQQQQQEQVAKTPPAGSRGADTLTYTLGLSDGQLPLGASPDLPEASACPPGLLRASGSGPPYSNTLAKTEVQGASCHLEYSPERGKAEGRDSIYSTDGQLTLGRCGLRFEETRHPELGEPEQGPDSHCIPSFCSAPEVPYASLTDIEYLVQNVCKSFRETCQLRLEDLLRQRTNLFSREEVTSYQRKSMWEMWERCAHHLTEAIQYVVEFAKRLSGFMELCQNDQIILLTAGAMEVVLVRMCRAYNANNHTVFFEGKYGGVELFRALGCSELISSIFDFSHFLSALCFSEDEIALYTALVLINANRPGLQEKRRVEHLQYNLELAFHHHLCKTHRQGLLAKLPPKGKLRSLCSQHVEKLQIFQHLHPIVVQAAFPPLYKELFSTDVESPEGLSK
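Drosophila Schneider cells stably carrying a metallothionein-driven Gal4 DBD–ROR gamma fusion and a UAS-Photinus luciferase reporter were exposed to compound for 1 hr, then induced with copper sulfate (700 uM final) for 20 hr at ambient temperature before luminescence reading.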
Gal4-VP16 FLuc = inhibits Gal4-VP16 luciferase reporter, ROR gamma counter-screen; Drosophila S2 Gal4-VP16 UAS-luciferase, luminescence, 20 h; hit rate 3.5% among 310,000; AID 2546; Potency, µM (series often up to 53.6 µM), inactives show at the highest dose activity, negative = inhibition, actives largely listed as inhibitors;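 also: Gal4-VP16 expression switched on by copper sulfate through the metallothionein promoter; potency is read from the fitted curve at half-maximal effect; nearly all actives have a fitted effect of over 50% in size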
TSHR antagonist = blocks TSH signaling through the human TSH receptor; P16473; TSHR-expressing cells, TSH-stimulated cAMP HTRF, 2 h; active compounds read low; activity change, negative = inhibition, % at 11.5 µM; hit rate 0.2% among 330,000; AID 504810;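 active = activity change below a set negative limit, meaning inhibition stronger than a set level, cut at about -70% in these data; inconclusive = activity change between two set negative limits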
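Inhibition of cAMP made by TSHR-expressing cells under TSH stimulation (4nM final, EC80; 2 h, 37 deg C) is quantified with a one-step lysis HTRF kit, anti-cAMP cryptate versus cAMP-d2.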
B2AR arrestin = beta2AR (human) beta-arrestin recruitment activity; P07550; beta-arrestin recruitment to beta2AR, cell-based reporter; Potency, µM (series often up to 46.1 µM), inactives show top-dose activation, actives largely listed as activators; hit rate 0.02% among 330,000;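 also: potency is read from the fitted curve at half-maximal effect; 0% = DMSO controls and full agonism = EC100 isoproterenol or metaproterenol; nearly all actives have a fitted effect of over 65% in size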
An asterisk follows results filed as active; u = inconclusive; x = not tested or not shown; [ ] = remark or other dose. Unless noted, calls follow the shape of the dose curve; as a rule, active = well fitted curve in the direction sought with a large enough effect; inconclusive = small, poorly fitted or top-dose-only effect, or another doubt; inactive = no such curve, though single readings can be large; an effect the other way counts as inactive or inconclusive. Unless noted, % is scaled to controls: 0 for no effect and ±100 for the full control effect.

SMILES | ELG1 DNA repair | RORgamma inh | Gal4-VP16 FLuc | TSHR antagonist | B2AR arrestin
COc1cc(/C=C/C(=O)OCC(=O)NCc2ccco2)ccc1OC(F)F | 14% | 2.5µM* | 4µM* | 7 | 0%
C/C(=N\NC(=S)Nc1ccccc1C)c1ccc(O)cc1 | 1% | 10µM* | u | -4 | u
CCOC(=O)Nc1ccc2c(c1)N(C(=O)CCN(CC)CC)c1ccccc1S2=O (stereo not given) | -3% | u | 13µM* | -8 | 0%
NCCCCCCNS(=O)(=O)c1ccc2c(Cl)cccc2c1 | x | u | 28µM* | x | x
COc1ccccc1/C=C/C=N/n1c(-c2ccccc2)n[nH]c1=S | u | 0.4µM* | u | -2 | 0%
CC(C)C(=O)NC(C)C(c1cccs1)N1CCOCC1 (stereo not given) | 8% | 22% | -6% | -5 | 0%
Cc1ccc(C(=O)C2=C(O)C(=O)N(c3ncccn3)C2c2ccccc2F)o1 (stereo not given) | -3% | -3% | 6% | -111* | -1%
Cc1cc(Nc2nc3ccccc3[nH]c2=O)n(-c2ccccc2)n1 | u | -5% | 2% | -2 | 0%
S=C(NCc1ccc(Cl)cc1Cl)Nc1ccccc1 | -23% | 7.1µM* | 6.3µM* | -2 | 0%
Cc1ccc(NCc2n[nH]c(=S)n2Cc2ccccc2)cc1Cl | -1% | 4µM* | u | 4 | 0%
O=C(NCC1CCCO1)c1ccc(-c2ccccc2Cl)o1 (stereo not given) | u | x | x | 1 | 0%
Cc1ccc(Cn2c(=S)[nH]c3ccc(N4CCOCC4)cc3c2=O)o1 | -21% | 3.2µM* | 4µM* | -4 | 1%
O=C(N/N=C/c1ccc([N+](=O)[O-])s1)c1cccc(Br)c1 | 10µM* | 1.1µM* | 1.3µM* | 1 | 0%
Cn1c(-c2cccs2)nc2ccccc21 | u | 13µM* | 5% | 5 | 0%
O=C(COC(=O)C1(c2ccccc2)CC1)NNC(=O)c1ccccc1 | 13% | x | x | 2 | -1%
CC(C)(Cc1c[nH]c2ccccc12)NCC(O)COc1ccccc1C#N (stereo not given) | x | -3% | -1% | x | x
Cc1ccc(C)c(S(=O)(=O)N2CCCCC2CCNC(=O)C(=O)NCc2ccncc2)c1 (stereo not given) | -23% | x | x | -12 | 0%
O=C(c1nc2ccccc2[nH]1)c1ccccc1[N+](=O)[O-] | u | 18% | 9% | 0 | 0%
CC(=O)/C(=N\Nc1ccccc1)Sc1cccc2cccnc12 | -7% | 14µM* | u | -14 | -1%
Cc1ccc(CSc2nnc(-c3ccncc3)n2C)cc1 | -10% | -4% | -2% | -6 | 0%
O=C(c1cccc(Br)c1)N1CCN(S(=O)(=O)N2CCCCCC2)CC1 | 0% | 27% | 3% | -6 | 0%
O=C(CC1S/C(=N/N=C2CCCCCC2)NC1=O)Nc1ccccc1C(F)(F)F (stereo not given) | -2% | 5.6µM* | u | 2 | 0%
COc1ccc(NS(=O)(=O)c2ccc(C(=O)N(C)Cc3ccc(C)o3)cc2)cc1 | 0% | x | x | x | 0%
N#CCCn1cc(C(=O)Nc2cccc(C(=O)O)c2)c(-c2ccc(Cl)cc2)n1 | 3% | 34% | 0% | -2 | -1%
COc1cc(NC(=O)CCS(=O)(=O)c2nc(-c3cccs3)cc(C(F)(F)F)n2)cc(OC)c1OC | x | x | x | -23 | -1%
CCN1C(=O)[C@H]2[C@H]3[C@H](O)[C@H](O)C/C(=N/OC[C@@H](C)[C@H](OCc4ccccc4)C(C)C)[C@@H]3CC[C@@H]2C1=O | x | -20%[10 µM] | -7%[10 µM] | x | x
Cc1ccc(S(=O)(=O)N2CCN(CC(=O)N/N=C/c3ccccc3OCC(=O)O)CC2)cc1 | -6% | 27% | 7% | 5 | -1%
